Out of some 85,000 compounds screened, about 5,100 (6%) were called active.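 Rule for the calls: active = viability at or below 40%; inactive = viability above 40%.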 The list comes from a sample in which actives are over-represented; it also holds similar structures and randomly drawn compounds.
assay: H69AR cell viability reduction – human, 86K library, primary screen (AID 598); settings: H69AR lung tumor viability, ATP luminescence, 72 h; at 10 µM; active compounds read low;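 note: multidrug resistant small cell line overexpressing MRP-1 efflux transporter; 100% = mean luminescence of untreated control wells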

SMILES | viability
COc1ccc(OC)c(NC(=O)CN2CCN(C(=O)c3ccco3)CC2)c1 | 73.5% (inactive)
NC(=O)c1ncc(C(F)(F)F)cc1Oc1ccc(F)cc1 | 102% (inactive)
CCS(=O)(=O)Nc1ccc(C2=NN(S(=O)(=O)c3ccc(F)cc3)C(c3ccco3)C2)cc1 (stereo not given) | 81.9% (inactive)
CCOc1ccc(NC(=O)CN2CCN(CC(=O)Nc3ccc(OC)cc3)CC2)cc1 | 56.5% (inactive)
CCCc1nc(NCc2ccc3c(c2)OCO3)c2nnn(Cc3ccccc3Cl)c2n1 | 24.6% (active)
O=C(Cc1ccc(-n2c(=O)c3sccc3n(Cc3ccc(F)cc3)c2=O)cc1)NCc1ccco1 | 51% (inactive)
O=C(CSCc1ccc(Cl)cc1)N1CCCCC1 | 93.6% (inactive)
O=C(CCN1c2ccccc2Sc2ccccc21)Nc1ccccc1 | 70.8% (inactive)
O=S1(=O)C=C(SCCN2CCCC2)c2ccccc21 | 74.3% (inactive)
CCOC(=O)c1cc2c(ccn2C)n1CC(=O)N1CCC(C)CC1 | 88.5% (inactive)
COc1ccc(-c2cn(-c3ccc(C)cc3)c(=O)n2CC(=O)Nc2ccc(OC)c(OC)c2)cc1 | 76.5% (inactive)
CCCn1c(C(Cc2ccccc2)NC(=O)COC)nc2ccccc21 (stereo not given) | 92.9% (inactive)
CCCNC(=O)c1ccccc1NC(=O)CSCc1ccc(OC)cc1 | 83.9% (inactive)
Cc1ccc(-n2nc3cc(C)c(NC(=O)c4cccnc4)cc3n2)cc1 | 82% (inactive)
CCOC(=O)c1ccc2c(c1)nc(C)n2CC | 113% (inactive)
COc1ccc(/C(O)=C2\C(=O)C(=O)N(Cc3ccco3)C2c2ccc(OC)cc2OC)cc1 (stereo not given) | 97.1% (inactive)
COC(=O)Nc1c(C)n(C)n(-c2ccccc2)c1=O | 99.9% (inactive)
c1coc(-c2nc3nc4ccccc4n3nc2-c2ccco2)c1 | 82.6% (inactive)
CC1=NN(/C(=N\c2nnc(C)s2)Nc2ccccc2)[C@H](c2ccc(C)cc2)S1 | 56.5% (inactive)
CCCCCCNCCn1cnc2c(N)ncnc21 | 105% (inactive)
CCc1c(O)cc2n(c1=O)-c1ccccc1C2(C)C | 91.5% (inactive)
COc1ccc(CN(C(=O)CSc2nnc(-c3ccc(OC)c(OC)c3)o2)c2ccc(F)cc2)cc1 | 65.2% (inactive)
O=C(c1cn(-c2ccccc2)nc1-c1cccnc1)N1CCCCC1 | 90.8% (inactive)
N=c1c2c(-c3ccccc3)c(-c3ccccc3)n(Cc3ccccc3)c2ncn1CCCO | 0.82% (active)
Cc1ccc(C(=O)Nc2ccccc2C(=O)NC2CCCCC2)cc1S(=O)(=O)N1CCOCC1 | 73% (inactive)

SMILES | viability
Cc1ccc(C(C(=O)NC2CCCC2)N(Cc2ccco2)C(=O)CCC(=O)Nc2ccccn2)cc1 (stereo not given) | 69.7% (inactive)
CCOc1ccccc1Oc1cn[nH]c1-c1ccc(OC)cc1O | 16.2% (active)
Cc1cc(N/C=C\C(=O)c2ccc(Cl)c(Cl)c2)no1 | 84.8% (inactive)
O=C(CCN1CCc2ccccc2C(O)(c2ccccc2)C1)c1ccc2c(c1)OCCO2 (stereo not given) | -0.08% (active)
COc1ccc(C2C(C(C)=O)=C(O)C(=O)N2Cc2cccnc2)cc1 (stereo not given) | 99.2% (inactive)
CCn1c(COc2ccc(OC)cc2)nnc1SCC(=O)Nc1cc(OC)ccc1OC | 71.4% (inactive)
COc1ccc(-c2cc(C(F)(F)F)nc(S(C)(=O)=O)n2)cc1OC | 1.78% (active)
COC(=O)CSc1nc2c(c(C3CC=CCC3)c1C#N)CCC2 (stereo not given) | 65.3% (inactive)
CC1CCc2c(sc(NC(=O)c3ccc(Cn4cc(Br)cn4)o3)c2C(N)=O)C1 (stereo not given) | 101% (inactive)
CCN1CCc2c(C#N)c(NCc3ccccc3)nc(NCCO)c2C1 | 62.2% (inactive)
CCOC(=O)Cc1csc(NC(=O)CSc2nnc(-c3cccnc3)n2Cc2ccco2)n1 | 100% (inactive)
Cc1cc(NC(=O)CSc2nc(C(C)C)nc3sc4c(c23)CCC(C)C4)no1 (stereo not given) | 6.01% (active)
CC(C)Cn1c(CN(Cc2ccccc2)Cc2ccccc2)nc2c1c(=O)n(C)c(=O)n2C | 61.6% (inactive)
Cc1nc2c(c(=O)n1Cc1ccco1)c1nc3ccccc3nc1n2Cc1ccccc1 | 11.2% (active)
CC(C)N1C(=S)SC(C)(C)C1n1oc(=O)n(-c2ccc(Cl)c(Cl)c2)c1=O (stereo not given) | 97.1% (inactive)
Cc1cc(C)cc(N(CC(=O)N2CC=C(c3ccccc3)CC2)S(=O)(=O)c2c(C)noc2C)c1 | 22.6% (active)
N#Cc1c(NC(=O)CSc2nc3ccccc3c(=O)n2Cc2ccco2)sc2c1CCCC2 | 3.86% (active)
O=C(CSc1nnnn1-c1ccccc1)NCc1ccco1 | 80% (inactive)
CC1(C)C2CCC13CS(=O)(=O)NC3C2 (stereo not given) | 91.1% (inactive)
C/C=C/C(=O)OCC(=O)Nc1ccc(F)cc1Cl | 98.4% (inactive)
CSc1nc(N)c(C#N)c(-c2ccccc2Cl)c1C#N | 21.8% (active)
O=C(c1cc2c(s1)CCC2)N1CCN(c2ccccc2)CC1 | 39.4% (active)
O=C(CCc1ccccc1)NCc1cccnc1 | 97.5% (inactive)
CCC(=O)Nc1nc2ccccc2n1Cc1ccccc1C | 65.7% (inactive)
Cn1c(=O)n(C)c2cc(S(=O)(=O)N3CCCc4ccccc43)ccc21 | 21.1% (active)

SMILES | viability
COc1ccc(-c2nnc(SC(=O)N3c4ccccc4Sc4ccccc43)o2)cc1 | 4.55% (active)
CC(C)Cc1nc(N2CCOCC2)c(C#N)c2c1CCC2 | 89.6% (inactive)
O=C(Nc1nnc(C2CC2)s1)c1ccccn1 | 81% (inactive)
Cc1nc(NCCN)c(C#N)c2c1COC(C)(C)C2 | 85% (inactive)
COc1ccc(C(=O)N(Cc2ccc(N(C)C)cc2)C2CCS(=O)(=O)C2)cc1 (stereo not given) | 80.1% (inactive)
O=C(Nc1ccccc1)Nc1ccccc1C(=O)NCc1ccco1 | 99.2% (inactive)
CCCCNC(=O)CCNC(=O)c1ccc(C(C)(C)C)cc1 | 102% (inactive)
COc1cc2c(cc1OC)C(C(C)C)=NC(C)(C)C2 | 88.9% (inactive)
CCCCCCC12CCC(C(=O)O)(CC1)CC2 | 79.3% (inactive)
CCOC(=O)C1=C(C)N=c2s/c(=C\C(=O)OC)c(=O)n2C1c1ccc(OC)cc1 (stereo not given) | 10.6% (active)
CCC(=O)NCCc1nc2ccccc2n1CC | 95.2% (inactive)
CCC(c1nnnn1C(C)(C)C)N(Cc1cc2cccc(C)c2n2nnnc12)C1CCCC1 (stereo not given) | 78.9% (inactive)
CCOc1ccccc1N=C1NC(=O)CS1 | 85.9% (inactive)
CCOC(=O)Cn1c(N)c(C(=O)OC)sc1=S | 105% (inactive)
O=C1CCCC2=C1C(c1cccs1)n1nc(SCc3ccccc3)nc1N2 (stereo not given) | 28.9% (active)
COc1ccccc1-c1nc(C#N)c(N2CCC(C(N)=O)CC2)o1 | 95.8% (inactive)
CCN1CCN(C(c2cccnc2)c2cc(Cl)c3cccnc3c2O)CC1 (stereo not given) | 102% (inactive)
CCc1c(-c2ccccc2)nc(N)c(C#N)c1-c1cccs1 | 36% (active)
CC(C)(C)C(=O)c1cnc(Nc2ccccc2)s1 | 55% (inactive)
O=C(c1ccccc1Oc1ccccc1)N1CCN(c2ccc(F)cc2)CC1 | 100% (inactive)
CC(=O)C1=C(C)NC(=O)NC1c1cc(Br)ccc1OCC#N (stereo not given) | 97.1% (inactive)
COc1ccc(N2CCN(C(c3cc4ccc(C)cc4[nH]c3=O)c3nnnn3C3CCCC3)CC2)cc1 (stereo not given) | 86.9% (inactive)
CCCCNC(=O)C1CCCNC1=O (stereo not given) | 98.9% (inactive)
COc1cccc(-c2nn(C)c3sc(C(=O)N4CCN(c5ccccc5)CC4)cc23)c1 | 70.9% (inactive)
CC1(C)OC(=O)N2CCc3ccccc3C21C (stereo not given) | 91.6% (inactive)

SMILES | viability
CCCCCCSc1nsc(N)n1 | 82.7% (inactive)
O=C(CN1C(=O)CC(c2ccccc2)=Nc2ccccc21)NC1CCCCC1 | 77.6% (inactive)
COc1ccccc1CNS(=O)(=O)c1ccc(C)cc1 | 86.8% (inactive)
O=C(CN1CCN(S(=O)(=O)/C=C/c2ccccc2)CC1)NC(=O)NCc1ccco1 | 93.8% (inactive)
CC(C)C(=O)Nc1c(C(=O)c2ccc(F)cc2)oc2ccccc12 | 83.5% (inactive)
Cc1c(C=O)c2ccccn2c1C(=O)c1ccncc1 | 87.6% (inactive)
O=C(CCS(=O)(=O)c1cccc2nsnc12)N1CCN(c2ccccc2F)CC1 | 91% (inactive)
COc1ccc(/C=C/C(=O)Nc2c(C)nn(C)c2C)cc1COc1ccc(Br)cc1 | 57.5% (inactive)
Cc1ccc(CNC(=O)COc2ccc(S(=O)(=O)NC(C)C)cc2)cc1 | 98.1% (inactive)
COC(=O)c1ccccc1Oc1c(F)c(F)nc(N2CCOCC2)c1F | 67.1% (inactive)
CCn1c(C)nc2c1C(=O)c1ccccc1C2=O | 69.1% (inactive)
CCOC(=O)N1CCN(S(=O)(=O)c2ccc(C(=O)Nc3ccc(F)cc3F)cc2)CC1 | 20.4% (active)
CCC(=O)Nc1ccc2c(c1)nc(CCN1CCN(C)CC1)n2C | 74.1% (inactive)
OC(COc1ccc2c(c1)CCC2)CN1CCN(c2cccc(Cl)c2)CC1 (stereo not given) | 75% (inactive)
O=C(CN1CCCCC1)N1c2ccccc2Sc2ccc(C(F)(F)F)cc21 | 86.8% (inactive)
S=C1NC(c2ccccc2)=NCN1c1ccc(Br)cc1 | 88.9% (inactive)
Cc1cccc(C2c3c(n(C)c(=O)n(C)c3=O)N=C3c4ccccc4C(=O)C32)c1 (stereo not given) | 4.39% (active)
Cc1nc2ccccc2c2oc(C(=O)NCC3CCCO3)cc12 (stereo not given) | 82.4% (inactive)
Cc1nnc(NC(=O)CCCOc2ccccc2)s1 | 93.8% (inactive)
COc1ccc(S(=O)(=O)N2CCC(C(=O)N3CCc4ccccc4C3)CC2)cc1OC | 88.7% (inactive)
CCN1C(=O)/C(=C\N2CCOCC2)SC1=S | 86.2% (inactive)
COc1ccc(NC(=O)CSc2nc(NS(=O)(=O)c3ccc(C)cc3)cc(=O)[nH]2)cc1 | 109% (inactive)
OCCCN1c2ccccc2Nc2nnc(-c3ccccc3)cc21 | 39.4% (active)
CCOCN(C(=O)Cn1c(C(C)O)nc2ccccc21)c1c(C)cccc1CC (stereo not given) | 62.8% (inactive)
CCCCN(CC)CCCNC(=O)CS(=O)(=O)Cc1nc(-c2cccc(OC)c2)oc1C | 88.1% (inactive)

From PubChem BioAssay AID598 (SRMLSC, 2007)
